This is an account of results in PubChem BioAssay (Tox21).

Where “and” joins values, the source holds several entries; their conditions need not be identical. Equal entries are not always repeated. Calls of active or inactive are those of the source. The call rests on the fitted dose curve.
On the % scale 0 is the no-effect control and ±100 the full control effect.

A short description of the first test: qHTS assay to identify small molecule agonists of the estrogen related receptor (ERR) signaling pathway from Tox21 library (AID 1224849). Further: nearly all actives have a fitted effect of over 15% in size. The settings on record: ERR reporter cell line, ONE-Glo luciferase, 18 h; at 42.5 µM (top of the series). From the text:
National Center for Advancing Translational Sciences [NCATS]
NIH Chemical Genomics Center [NCGC]
U.S. Environmental Protection Agency [EPA]
National Institutes of Environmental Health Sciences [NIEHS]
National Toxicology Program [NTP]
Estrogen related receptors (ERRs), the first orphan nuclear receptors discovered, play an important role in the control of cellular energy metabolism. ERRs are required for high-energy production in response to the environmental challenges. ERR-alpha was also identified as an adverse marker for breast cancer progression; ERR-alpha-positive tumors have a poor prognosis. To screen and to identify environmental compounds that perturb the ERR signaling pathways could provide valuable information for potential therapeutic or preventive measures in the treatment of metabolic disease. For identifying ERR agonists, ERR cell line (provided by NTP) has been used to screen Tox21 10K library.
The ERR cells were dispensed at 2,000 cells/5 ul/well in 1536-well white plates using a Multidrop dispenser. After the assay plates were incubated at a 37 C/5% CO2 incubator for 6 hours, 23 nL of compounds dissolved in DMSO, positive and negative controls or DMSO only was transferred to the assay plate by a pin tool. The plates were incubated at 37 C for 18 hours. 4 ul/well of One-Glo reagent was added into the assay plates using a Flying Reagent Dispenser. After 30-minute incubation at room temperature, the luminescence intensity in the plates was measured using a ViewLux plate reader.
In general terms: Quantitative high-throughput screening tests each substance at several concentrations.
Regarding `O=C(O)/C=C\C(=O)O`, the activity change, positive = activation is 6.09% (inactive).
Regarding `CCn1cc(C(=O)O)c(=O)c2ccc(C)nc21`, the activity change, positive = activation is 4.67% (inactive).

The test is the same for the next values; noted with them: ERR reporter cell line, ONE-Glo luciferase, 18 h; at 92.4 µM (top of the series).
Turning to `O=C(O)/C=C\C(=O)O`, the activity change, positive = activation is 3.24% (inactive) and 1.53% (inactive).
Take `CCn1cc(C(=O)O)c(=O)c2ccc(C)nc21`: the activity change, positive = activation was 4.5% (inactive) and 0.305% (inactive).

Staying with this test, now noted: ERR reporter cell line, ONE-Glo luciferase, 18 h; at 92.4 µM (top of the series) unless noted.
`Cc1ccc(N(SC(F)(Cl)Cl)S(=O)(=O)N(C)C)cc1`: the activity change, positive = activation is -74.2% (inactive).
Still for that read-out and setting: the same measure for `O=S(=O)(C(Cl)(Cl)Cl)C(Cl)(Cl)Cl`: -70.9% (inactive); for `CNc1ccccc1`: -1.42% (inactive).
As for `CCCCC(CC)COC(=O)c1ccc(C(=O)OCC(CC)CCCC)cc1` (stereo not given), the activity change, positive = activation is 0.923% (inactive).
With `c1ccc2c(c1)ccc1ncccc12`, the activity change, positive = activation was -4.48% (inactive).
Regarding `Nc1ccc(Cl)cc1Cl`, the activity change, positive = activation is -4.05% (inactive).
`NC(=Nc1ccccc1)Nc1ccccc1`: the activity change, positive = activation was 17.6% (active).
Same read-out and setting: as for `COc1ccccc1[N+](=O)[O-]`, the figure is 4.31% (inactive).
Take `Cc1cccc(C)c1`: the activity change, positive = activation was 1.06% (inactive).
On to `O=C(Nc1ccccc1-c1ccc(Cl)cc1)c1cccnc1Cl`, for which the activity change, positive = activation was -31.8% (inactive).
Consider `CCc1cccc(C)c1N`, for which the activity change, positive = activation is 10.2% (inactive).
In the case of `CCC(C)=O`, the activity change, positive = activation is -6.3% (inactive).
For the compound `CO/C=C(/C(=O)OC)c1ccccc1Oc1cc(Oc2ccccc2C#N)ncn1`, the activity change, positive = activation was -64.5% (inactive).
Same read-out and setting: as for `O=C1OC(=O)c2c(Cl)c(Cl)c(Cl)c(Cl)c21`, the figure is -2.98% (inactive); as for `ClC1=C(Cl)[C@]2(Cl)[C@@H]3[C@@H](Cl)[C@H]4O[C@H]4[C@@H]3C1(Cl)C2(Cl)Cl`, -26.9% (inactive); as for `Cc1nnc2n1-c1sc(CCc3ccc(CC(C)C)cc3)cc1C(c1ccccc1Cl)=NC2C` (stereo not given), -59.4% [at 42.5 µM] (inactive).
Consider `Nc1ccc(N)c2ccccc12`, for which the activity change, positive = activation is -69.5% (inactive).
Turning to `O=[N+]([O-])c1c(Cl)c(Cl)cc(Cl)c1Cl`, the activity change, positive = activation was 0.621% (inactive).
For the compound `Brc1ccccc1-c1ccccc1`, the activity change, positive = activation is -1.58% (inactive).
Take `COc1ccc(C(c2ccc(OC)cc2)C(Cl)(Cl)Cl)cc1`: the activity change, positive = activation was -35.3% (inactive).
Turning to `Nc1ccc([N+](=O)[O-])cc1`, the activity change, positive = activation is -29.9% (inactive).
Turning to `CN1CSC(=S)N(C)C1`, the activity change, positive = activation is -78.8% (inactive) and -76.3% (inactive).
As to `c1ccc2c(c1)Sc1ccccc1N2CC1CN2CCC1CC2` (stereo not given), the activity change, positive = activation is -49.8% [at 42.5 µM] (inactive).
In the case of `CC(c1ccccc1)(c1ccc(O)cc1)c1ccc(O)cc1`, the activity change, positive = activation was -53.1% (inactive).
As for `O=C(c1ccccc1)C(Cl)Cl`, the activity change, positive = activation was -27.3% (inactive).
Regarding `Oc1c(I)cc(I)cc1I`, the activity change, positive = activation was -24.5% (inactive).
For the compound `O=[N+]([O-])c1cc(C(F)(F)F)ccc1Cl`, the activity change, positive = activation is -5.28% (inactive).
On to `COc1cc(OC)c(OC)cc1C=O`, for which the activity change, positive = activation was -39.3% (inactive).
Take `CCC1C(=O)OCC1Cc1cncn1C` (stereo not given): the activity change, positive = activation was 4.65% [at 42.5 µM] (inactive).
`CC(N)C(=O)OC(C)(C)Cc1ccc(Cl)cc1` (stereo not given): the activity change, positive = activation is 8.82% [at 42.5 µM] (inactive).
As to `Brc1cc(Br)cc(Br)c1`, the activity change, positive = activation was -1.12% (inactive).
In the case of `Cc1ccc([N+](=O)[O-])c(C)c1`, the activity change, positive = activation is -82.5% (inactive).
For `O=Nc1ccc(Nc2ccccc2)cc1`, the activity change, positive = activation is -79.9% (active).
`Cc1cc(C(C)(C)c2ccc(O)c(C)c2)ccc1O`: the activity change, positive = activation is -66.8% (inactive).
Same read-out and setting: as for `N#Cc1cc([N+](=O)[O-])ccc1N`, the figure is -2.3% (inactive); as for `O=C(O)/C=C/C(=O)O`, 4.47% (inactive) and 1.26% (inactive).
